# Screening results as filed in PubChem.
# DT40 TDP1 no CPT = qHTS for Inhibitors of human tyrosyl-DNA phosphodiesterase 1 (TDP1): qHTS in cells in absence of CPT. DT40 Tdp1-/- hTDP1 cells, no CPT, ATP luminescence, 48 h. AID 686978, 2013. Potency, µM (titrated, usually from 46.2 µM), usual class: inhibitors. 15% of 420,000 active; note: nearly all actives have a fitted effect of over 55% in size
#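 Cells were dispensed at 400 per well, compounds added by pin tool, plates incubated ≥48 hr at 37 °C, then CellTiter-Glo added for 30 min at room temperature before luminescence reading. Line: DT40 Tdp1-/- complemented with hTDP1; camptothecin omitted.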
# HepG2 tox = qHTS for Inhibitors of TGF-b: Cytotox Counterscreen; Potency, µM (series often up to 46.1 µM), actives largely listed as cytotoxic; 0.76% of 410,000 active; HepG2 CAGA-GFP viability, ATP luminescence, 18 h
#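 CellTiter-Glo luminescence gave cytotoxicity after 18 hours at 37 degrees C. The cells were HepG2 CAGA-GFP in 1% FBS DMEM, stimulated with 500 pg/mL TGF-beta after compound addition. %Activity was normalised to no-cell wells (complete cell-killing) and DMSO (no toxicity), and curves were fitted and classified.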
# TDP1 block = qHTS Assay for Inhibitors of Tyrosyl-DNA Phosphodiesterase (TDP1). Tyrosyl-DNA phosphodiesterase 1 (Homo sapiens), Q9NUW8. recombinant TDP1, AlphaScreen DNA substrate cleavage. Potency, µM (highest dose often 130 µM), most hits filed as inhibitors. 0.28% of 350,000 active; note: nearly all actives have a fitted effect of over 40% in size
# Target sequence (Q9NUW8 whole entry, looked up): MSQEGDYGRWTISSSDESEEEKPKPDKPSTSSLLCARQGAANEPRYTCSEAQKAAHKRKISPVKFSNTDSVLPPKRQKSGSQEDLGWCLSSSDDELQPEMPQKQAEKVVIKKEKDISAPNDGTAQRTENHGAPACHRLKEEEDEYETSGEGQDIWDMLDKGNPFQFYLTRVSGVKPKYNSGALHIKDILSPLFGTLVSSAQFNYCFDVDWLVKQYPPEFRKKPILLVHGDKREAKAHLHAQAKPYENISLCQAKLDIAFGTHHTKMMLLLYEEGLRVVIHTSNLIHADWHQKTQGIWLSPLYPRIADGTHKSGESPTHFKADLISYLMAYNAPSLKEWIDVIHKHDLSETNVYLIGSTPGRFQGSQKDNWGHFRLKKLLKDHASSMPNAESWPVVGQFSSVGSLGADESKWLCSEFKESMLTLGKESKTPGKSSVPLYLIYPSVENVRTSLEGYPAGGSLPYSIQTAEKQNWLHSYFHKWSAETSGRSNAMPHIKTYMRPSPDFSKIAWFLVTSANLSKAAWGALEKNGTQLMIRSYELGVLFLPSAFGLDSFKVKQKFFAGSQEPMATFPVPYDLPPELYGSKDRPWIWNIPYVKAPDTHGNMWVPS
#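 Enzyme-compound mixtures sat 15 min at room temperature, followed by a 5 min reaction with 15 nM final substrate and 10 min with AlphaScreen beads. Recombinant human Tdp1 was used at 1 nM final.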
# TGFb SMAD3 inh = qHTS for Inhibitors of TGF-b; HepG2 CAGA-GFP TGF-b/SMAD3 reporter, GFP fluorescence, 18 h; TGF-beta stimulated, 500 pg/mL final; Potency, µM (series often up to 46.1 µM), usual class: inhibitors; 1.2% of 410,000 active; note: nearly all actives have a fitted effect of over 65% in size
#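 HEPG2 CAGA-GFP reporter cells (1000/well, DMEM with 1% FBS) received compounds, then recombinant TGF-beta at 500 pg/mL final for 18 hours at 37 degrees C. Per-cell GFP summed per well was normalised to unstimulated and stimulated DMSO controls before curve fitting.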
# IL-1B inflam inh = qHTS for Inhibitors of Inflammasome Signaling: IL-1-beta AlphaLISA Primary Screen; THP-1 LPS/ATP IL-1B secretion, AlphaLISA, 16 h; active compounds read low; activity change, % at 57.5 µM; 4.7% of 360,000 active; AID 743279, 2014; in the data active = activity change below about -50%; inconclusive = mostly about -30% to -49%
#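 THP-1 cells pretreated 1 hr with compounds (up to 57.5 uM final), then stimulated with LPS (250 ng/mL final) plus ATP (1.25 mM final); secreted IL-1B measured by AlphaLISA after 16 hr, decreased signal indicating inhibition.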
# DT40 TDP1 CPT = qHTS for Inhibitors of human tyrosyl-DNA phosphodiesterase 1 (TDP1): qHTS in cells in presence of CPT; AID 686979, 2013; Potency, µM (top dose mostly 46.2 µM), usual class: inhibitors; 12% of 420,000 active; chicken DT40 Tdp1-/-;hTDP1 cells + 20 nM CPT, ATP luminescence, 48 h; note: nearly all actives have a fitted effect of over 55% in size
#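 Chicken DT40 Tdp1-/- cells stably complemented with human TDP1 were seeded at 400 cells/well in medium containing 20 nM camptothecin, exposed to pin-transferred compounds, and grown at 37 °C for at least 48 hr. Viability was read as ATP luminescence.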
# Numbers stand for hits; . = inactive; ? = inconclusive; / = no result shown; [ ] = remark or other dose. An excerpt weighted towards active compounds, which were near 18% of everything screened. Unless noted, calls come from the whole dose curve; as a rule, active = well fitted curve in the direction sought with a large enough effect; inconclusive = small, poorly fitted or top-dose-only effect, or another doubt; inactive = no such curve, though single readings can be large; an effect the other way counts as inactive or inconclusive.
SMILES,DT40 TDP1 no CPT,HepG2 tox,TDP1 block,TGFb SMAD3 inh,IL-1B inflam inh,DT40 TDP1 CPT
COc1ccc(Cl)cc1-c1cc(C(=O)NCc2cccc(C(F)(F)F)c2)[nH]n1,?,.,/,?,.,7.3µM
COc1ccc(N2Cc3cccc(C(=O)Nc4ccc(Cl)cc4)c3C2=O)cc1,21µM,.,.,.,/,8.2µM
COc1ccc(CCN2C(=O)C(Oc3ccccc3)C2c2ccc3c(c2)OCO3)cc1 (centres undefined),?,.,.,.,.,?
Cc1cnc2c(c1SCC(=O)NCc1ccc(F)cc1)c(=O)n(C)c(=O)n2C,.,.,.,.,/,.
O=C(CN1C(=O)c2ccccc2C1=O)OCC(=O)N1CCc2ccccc2C1,0.0092µM,.,.,.,.,.
CCC1(c2ccc(Cl)cc2)NC(=O)N(CC(=O)N2CCN(C(=O)c3ccco3)CC2)C1=O (centres undefined),?,.,.,.,.,.
COc1ccc(OC)c(CCNC(=O)c2ccc3c(c2)N(Cc2ccc(C)cc2)CCS3)c1,23.1µM,.,.,?,/,?
CCN1C(=O)c2ccccc2Sc2ccc(C(=O)NCCCN(CC(C)C)CC(C)C)cc21,16.4µM,.,.,.,-64.5,14.6µM
Cn1c(=O)c2c(nc(SCC(=O)Nc3ccc(OC(F)(F)F)cc3)n2Cc2cccc(C(F)(F)F)c2)n(C)c1=O,8.2µM,.,.,.,/,10µM
Cc1ccc(-c2nnc(Nc3ccccc3)c3ccccc23)cc1S(=O)(=O)NCC1CCCO1 (centres undefined),16µM,.,.,.,-62,26µM
O=C(O)c1ccc(-n2cccc2/C=C2/NC(=O)N(c3cccc(Cl)c3)C2=O)cc1,.,.,1.58µM,.,.,.
CC(=O)NCC1(O)CCCC(C)C1 (centres undefined),.,.,.,.,.,.
COc1cc(C(O)c2nc(-c3cccc(C(C)C)c3)cs2)ccc1F (centres undefined),18.4µM,.,/,?,.,?
COc1ccc(-c2cc(=O)c3c(OC)c(OC)c(OC)cc3o2)cc1OC,/,/,.,/,/,/
Cc1ccccc1CN1c2ccccc2-c2nc(SCC(=O)NCCc3ccccc3)ncc2S1(=O)=O,?,.,.,.,/,.
N#C/C(=C\c1cn(CCOc2ccccc2)c2ccccc12)C(=O)NCC1CCCO1 (centres undefined),?,.,.,?,?,?
CCOC(=O)C1=CCC(c2ccco2)N(S(=O)(=O)c2ccc(C)cc2)C1 (centres undefined),?,.,/,.,.,?
Nc1nonc1-n1nnc(C(=O)N/N=C/c2ccccc2Br)c1CN1CCCC1,.,.,.[0.0935 µM],.,.,.
CC1CCCN(C(=O)CNC(=O)c2sc3ccccc3c2Cl)C1 (centres undefined),?,.,.,.,/,.
CCOc1ccc2nc(Cl)c(C3CC(c4ccc(C)cc4)=NN3C(=O)CCC(=O)O)cc2c1 (centres undefined),.,.,.,.,/,.
O=C(C[C@H]1C/C=C\CC[C@@H](Cc2ccc(F)cc2)C(=O)OC[C@H]2CCCN2C1=O)N[C@@H](CO)Cc1ccccc1,15µM,.,.,?,.,?
Cn1c(SCc2ccc(F)cc2)nc2c([nH]c3ccccc32)c1=O,?,.,.,.,/,?
CCC(=O)NC(c1ccc(F)cc1)c1cc(Cl)c2cccnc2c1O (centres undefined),/,/,.,/,/,/
COc1ccc(CN(C)C(=O)/C=C/c2ccc(S(=O)(=O)N3CCCCCC3)cc2)cc1,23.1µM,.,.,?,?,?
CCN(CC)C(=O)C1=C(C)N(CCCOC)C(=O)C(CC(=O)NC2CCCCC2)C1 (centres undefined),.,.,/,.,.,.
SMILES,DT40 TDP1 no CPT,HepG2 tox,TDP1 block,TGFb SMAD3 inh,IL-1B inflam inh,DT40 TDP1 CPT
COc1ccccc1-c1noc(CCC(=O)Nc2ccccc2Cl)n1,.,.,.,.,.,.
Cc1ccc(S(=O)(=O)N2CCC(=O)N(C(COCc3ccc(Cl)cc3)Cc3ccccc3)CC2)cc1 (centres undefined),16µM,.,.,.,.,?
Cc1cc(C(=O)Nc2ccccc2N2CCOCC2)no1,.,.,.,.,.,.
O=C(CSC1CC(=O)N(c2ccc(C(=O)O)cc2)C1=O)Nc1ccc(Cl)cc1 (centres undefined),?,.,.,.,.,?
CCN(N=O)c1ccc(/C=C/c2ccnc3ccccc23)cc1,6.3µM,.,/,.,/,6.3µM
CN(C)C(CNC(=O)c1ccc(S(=O)(=O)Nc2cccc(C(F)(F)F)c2)cc1)c1ccco1 (centres undefined),?,.,/,.,.,?
COc1cc2nc(N(C)C)nc(NC3CCN(C)CC3)c2cc1OC,4µM,/,/,/,/,4.5µM
O=C1Nc2ccccc2/C1=C/c1cnc(-c2ccccc2)[nH]1,?,.,.,.,.,?
CC(C)(C)c1ccc(-c2nc(NCc3cccnc3)c3ccccc3n2)cc1,?,.,.,?,-65,?
COc1ccc(-c2noc(-c3ccc(N4CCN(c5ccccc5)CC4)c([N+](=O)[O-])c3)n2)cc1,.,.,.,.,/,?
O=C1[C@H]2[C@@H](/C=C/c3ccccc3)N3C(=O)CN(Cc4ccccn4)C(=O)[C@@]3(Cc3ccccc3)[C@H]2C(=O)N1c1ccccc1,.,.,/,?,.,.
CC(OC(=O)/C=C/c1ccc2ccccc2n1)C(=O)N(C)c1ccccc1 (centres undefined),?,.,.,.,.,?
COCc1ccc(CN2CCCC(CCC(=O)NCc3cccc(OC)c3)C2)o1 (centres undefined),.,.,.,.,.,.
CC(C)CCNC(=O)CN1C(=O)CSc2ccc(S(=O)(=O)N3CCCCC3)cc21,?,.,.,.,/,?
CCn1nnc2cc(C(=O)Nc3ccc(OC)cc3)ccc21,.,.,.,.,/,.
CC(=O)Nc1ccc(S(=O)(=O)N(Cc2cccnc2)Cc2cc3ccccc3[nH]c2=O)cc1,18.4µM,.,.,.,.,16.4µM
CCOC(=O)C1CCCN(c2nc3ccccc3nc2NS(=O)(=O)c2ccc(C)cc2)C1 (centres undefined),.,.,.,?,.,.
CC(=O)c1c2c3c(c(Br)ccc3n(C)c1=O)C(=O)c1ccccc1-2,23µM,.,.,.,.,?
COc1cc(C)c(Cl)cc1S(=O)(=O)NCCc1c(C)[nH]c2ccccc12,?,.,.,?,/,?
N#CC(c1ccccc1)C(CC(=NO)c1ccccc1)c1ccccc1 (centres undefined),10µM,.,/,?,?,23µM
O=C(C[C@@H]1C/C=C\C[C@@H](Cc2ccc(F)cc2)C(=O)OC[C@H]2CCCN2C1=O)N[C@H](CO)Cc1ccccc1,21µM,.,.,?,.,?
